# According to PubChem BioAssay AID485297 (National Center for Advancing Translational Sciences (NCATS), 2010):
# Out of some 320,000 compounds screened, about 9,100 (2.8%) were called active. Entries that show only a call come without a potency. About 3% were inconclusive and are not listed. The sample holds actives, similar compounds and a random draw of the others, so the mix is not that of the screen. Values without a mark were called inactive. Calls come from the whole dose curve; as a rule, active = well fitted activation curve with a large enough effect; inconclusive = small, poorly fitted or top-dose-only effect; inactive = no such curve, though single readings can be large or run the other way.
# Assay: qHTS Assay for Rab9 Promoter Activators; note: nearly all actives have a fitted effect of over 60% in size
# Conditions: Huh7 Rab9 promoter-luciferase reporter, luminescence, 24 h; series mostly up to 9.22 µM
# From the text: NIH Chemical Genomics Center [NCGC] NIH Molecular Libraries Probe Production centers Network [MLPCN] MLPCN Grant: MH089537-01 Assay Submitter (PI): Yiannis A. Ioannou NCGC Assay Overview: Niemann Pick Type C (NPC) is a rare neurodegenerative lipidosis that is characterized by lipid storage in the endosomal/lysosomal system. Treatment modalities for this devastating disease are currently non-existent due to the severe obstacles associated with accessing the central nervous system with proteins or genes (Ioannou, 2000). We have developed a new paradigm, termed "Orphan Receptor Bypass Therapy" (ORByT), to address these disorders. This paradigm posits the existence of endogenous "suppressor" proteins whose expression can dramatically improve LSD pathogenesis. The goal is the identification/discovery of small chemical compounds that can modulate the expression of these proteins and provide a new treatment modality for these devastating disorders. One such protein whose overexpression reverses aspects of the NPC phenotype is Rab9. We have developed and optimized a cell based luciferase reporter assay in 1536 well format for the identification of up-regulators of the Rab9 promoter.
# The Rab9 promoter is cloned in front of the luciferase reporter gene, therefore […] promoter activation results in luciferase expression. Frozen stock of the Rab9 promoter transfected Huh7 cells were obtained from the laboratory of Dr. Yiannis Ioannou (The Mount Sinai School of Medicine, New York, NY). Cells were propagated and maintained at NCGC in medium containing RPMI-1640 supplemented with 10% FBS, 2mM L-glutamine, and 50ug/ml penicillin/streptomycin. Cells were harvested in and plated for assays in OP-MEM I reduced-serum medium supplemented with 10% FBS. The Amplite luciferase reporter gene assay kit was purchased from ABD Bioquest and prepared/stored according to manufacturers recommendations. qHTS Assay Setup: 1.Dispensed 5ul of Huh7 cells stably expressing Rab9-luciferase at a density of 1500 cells per well 1536-well plates. 2.Incubate cells at 37C, 5% CO2, and 95% humidity for 2 hours. 3.Transferred 23nl per well of compound in DMSO solution. 4.Incubated at 37C, 5% CO2, and 95% humidity for 24 hours. 5.Dispensed 3ul per well of Amplite reagent(ABD Bioquest) per well. 6.Incubate at ambient for 10 minutes. 7.Read using the luminescence protocol on the ViewLux plate reader (Perkin Elmer).
# Potency is the fitted concentration of half-maximal effect.
Structure (SMILES),Potency,"activation, negative = inhibition"
c1ccc(CSc2nnc(-c3ccco3)n2Cc2ccccc2)cc1,3.55 µM (active),
CC(C)c1ccc(NC(=O)COC(=O)c2ccc(CN3CCCC3=O)cc2)cc1,inactive,
CC(C)CN(C(=O)CSc1nncn1C)C1CCS(=O)(=O)C1 (stereo unspecified),inactive,
Cc1ccnc(NC(=O)c2ccco2)n1,inactive,
COc1cccc(C(=O)NCCSc2ccc(Br)cc2)c1,inactive,
CC1CCCCN1S(=O)(=O)c1ccc(C(=O)Nc2nnc(-c3cccs3)o2)cc1 (stereo unspecified),inactive,
C/C(=N\NS(=O)(=O)c1ccc(Br)cc1)c1cccs1,inactive,
COc1ccc(CC2c3cc(OC)c(OC)cc3CC[N+]2(C)CCC(=O)OCCCCCOC(=O)CC[N+]2(C)CCc3cc(OC)c(OC)cc3C2Cc2ccc(OC)c(OC)c2)cc1OC (stereo unspecified),inactive,
Cc1ccc2c(c1)C1CN(C)CCC1N2S(=O)(=O)c1cccc(F)c1 (stereo unspecified),inactive,
CN(C(=O)Cn1nnc(-c2ccc(F)cc2)n1)C1CCS(=O)(=O)C1 (stereo unspecified),inactive,
Fc1cccc(Cl)c1CSc1ccc(-c2ccco2)nn1,2.51 µM (active),
O=C(Nc1ccon1)c1nc[nH]c1C(=O)NCc1ccccc1,inactive,
CCCCc1ccc(NC(=O)CN2C(=O)NC(Cc3ccccc3)C2=O)cc1 (stereo unspecified),inactive,
Cc1ccc(NC(=O)c2cc3ccccc3o2)cc1,3.98 µM (active),
O=C(CN1CCC(O)(c2cccc(C(F)(F)F)c2)CC1)NCCc1ccccc1,inactive,
O=C(NCC(=O)N1CCCCCCC1)c1ccccc1Cl,inactive,
O=C(Nc1cccnc1Oc1ncnc2cc(Cl)ccc12)c1ccc(F)cc1,inactive,
COc1ccc2[nH]cc(CCN3C(=O)c4ccc(C(=O)O)cc4C3=O)c2c1,1 µM (active),
COC(=O)C1=C(C)NC(=S)NC1c1ccc(OCC(=O)N2CC(C)OC(C)C2)c(OC)c1 (stereo unspecified),inactive,
COc1ccc(C(=O)NC2CCN(C(=S)Nc3ccccc3)CC2)cc1,inactive,
Cc1ccc(NC(=O)c2cccc(S(=O)(=O)N3CCCc4ccccc43)c2)nc1,inactive,
CC1(C(=O)OCC(=O)Nc2ncc(Cl)cc2Cl)CC1(Cl)Cl (stereo unspecified),inactive,

Structure (SMILES),Potency,"activation, negative = inhibition"
COc1cc(OC)cc(C(=O)OCC(=O)Nc2ccc(F)cc2F)c1,inactive,
CC(=O)c1ccc(OCCCC(=O)Nc2ccc(C)c(S(=O)(=O)N3CCOCC3)c2)cc1,inactive,
Cc1ccsc1C(=O)NC1CCCCC1C (stereo unspecified),inactive,
O=C(NCC#CCSc1nnc(-c2cccc3ccccc23)o1)c1cccs1,inactive,
Cc1ccccc1Nc1nc(N)nc(CN2CCN(c3ccccn3)CC2)n1,inactive,
Nc1nc(COC(=O)CCC(=O)c2ccc(Cl)cc2)nc(Nc2ccccc2)n1,inactive,
Cc1ccc(NC(=O)CCC(=O)N2CCC(c3ccccc3)=N2)cc1S(=O)(=O)N1CCCCC1,inactive,
COc1cccc(COc2ccc(N(C)S(=O)(=O)c3ccccc3)cc2)c1,inactive,
CC(=O)Nc1ccc(-c2nc3ccccc3o2)cc1,1 µM (active),
CCCn1c(=O)c(C(=O)Nc2cc(C)ccn2)c(O)c2ccccc21,inactive,
O=[N+]([O-])c1ccc2c(c1)Nc1nc3ccccc3nc1N2,inactive,
O=c1c2cc(-c3ccccc3)sc2nc2n1N=C(c1cccs1)CS2,1.12 µM (active),
O=C(Nc1ccc(C2CC2(Cl)Cl)cc1)c1cccc([N+](=O)[O-])c1 (stereo unspecified),3.98 µM (active),
CCCNC(=O)CCc1c(C)nc2c(c(C)nn2-c2ccc(C)cc2)c1C,inactive,
COc1ccc(C(=O)COC(=O)c2ccc([N+](=O)[O-])s2)cc1OC,inactive,
COc1ccccc1OCCNC(=O)CCNC(=O)c1ccccc1Cl,inactive,
COc1ccc(OCc2n[nH]c(=S)n2N)cc1,inactive,
COc1ccc(OC)c(/C=N/NC(=O)c2ccc[n+](CC(=O)c3ccccc3)c2)c1,inactive,
CN(c1ccccc1)S(=O)(=O)c1ccc(C(=O)NCCc2ccccc2)cc1,inactive,
CC(=O)NC(c1cccs1)c1cc(Br)c2cccnc2c1O (stereo unspecified),inactive,
COc1cc(C(=O)NCC2(c3ccccc3)CCCC2)ccc1OC(C)C,inactive,
Cc1nc(-c2ccc(Cl)cc2)sc1C(=O)CBr,inactive,

Structure (SMILES),Potency,"activation, negative = inhibition"
CCNC(=O)N1CCN(S(=O)(=O)c2ccc3c(c2)OCCCO3)CC1,inactive,
COc1ccccc1OCC(=O)OCn1c(SC)nnc(C)c1=O,inactive,
CC1(C)O[C@@H]2[C@H](O1)[C@@H](COS(=O)(=O)O)O[C@H]2n1cnc2c(=O)[nH]cnc21,inactive,
CN(Cc1ccccc1)C(=O)c1ccc(COc2ccccc2)cc1,inactive,
O=C(CCNC(=O)c1ccc(Br)cc1)NCCCc1ccccc1,inactive,
O=S(=O)(NC1CC1)c1ccc(Cl)cc1,inactive,
CCOc1ncccc1C(=O)Nc1ccc(S(=O)(=O)Nc2nc(C)cc(C)n2)cc1,inactive,
C/C(=N\Nc1cccc(C(=O)O)c1)c1ccc2c(c1)Nc1ccccc1S2,3.16 µM (active),
COc1cc(CC(=O)NCc2cccs2)cc(OC)c1OC,inactive,
O=C(Nc1ccncc1)c1ccc([N+](=O)[O-])cc1Cl,,1.06% [at 1.84 µM]
CN(c1ccccc1)S(=O)(=O)c1ccc(Cl)c(C(=O)NCCc2c[nH]c3ccccc23)c1,inactive,
CCn1ccnc1CN(C)C(=O)c1cc(COc2ccc(-n3cncn3)cc2)on1,inactive,
NNC(=O)c1cccc(COCC(F)(F)C(F)F)c1,inactive,
COc1ccc2c(c1OC)C(=O)OC2Nc1nc(-c2ccccc2)cs1 (stereo unspecified),inactive,
Cc1sc(NC(=O)c2ccc3ncsc3c2)c(C(N)=O)c1C,1.58 µM (active),
CCCCSc1nnc(-c2ccc(NC(=O)CC)cc2)n1C,inactive,
COC(=O)c1ccc(/C=N\n2c(C)nnc2C)cc1,inactive,
Nc1c(N(Cc2ccco2)C(=O)c2cccc(F)c2)c(=O)[nH]c(=O)n1Cc1ccccc1,inactive,
O=C(NNC(=O)c1ccc(Cl)cc1Cl)c1cccs1,3.55 µM (active),
FC(F)(F)Oc1ccc(-c2cn3cccnc3n2)cc1,2.51 µM (active),
COc1ccc(/C=C(\C#N)C(=O)NCCCn2ccnc2)cc1,inactive,
Cc1nc(SCC(=O)NC2CCCCC2C)c(C#N)c(C)c1C (stereo unspecified),inactive,

Structure (SMILES),Potency,"activation, negative = inhibition"
O=C(O)/C(=C/c1cccnc1)NC(=O)c1ccccc1,inactive,
O=C(c1cn(-c2ccccc2)nc1-c1cccnc1)N1CCN(S(=O)(=O)c2ccccc2F)CC1,inactive,
O=C(OCc1ccccc1F)c1ccc2c(c1)OCCO2,3.16 µM (active),
CCCNC(=O)c1c(Cl)cnn1-c1ccc(C)cc1,2.51 µM (active),
CC(C)CN(Cc1c(O)ccc2c(=O)c(-c3ccccc3)coc12)CC(C)C,inactive,
Cc1ccc(-c2noc(C3CCCN(C(=O)c4cccc(Cl)c4)C3)n2)o1 (stereo unspecified),3.55 µM (active),
Nc1ccc(-c2nnc(-c3ccc(-c4ccccc4)cc3)o2)cc1,2.51 µM (active),
CCOC(OCC)c1ccc(/C=C\c2nccc(N)n2)cc1,1.78 µM (active),
Cc1cc2nc(SCCN3CCOCC3)[nH]c2cc1C,3.55 µM (active),
COc1cccc(CC(=O)Nc2ccc(-c3csc(C)n3)cc2)c1,inactive,
O=C(Cc1cccs1)Nc1nnc(C2CC2)s1,inactive,
Cc1ccc(OCC(=O)N2CCN(S(=O)(=O)c3ccc(Cl)s3)CC2)cc1C,inactive,
Cc1cc(C(=O)COc2ccc(Br)cc2F)c(C)n1C1CC1,inactive,
O=C(CNS(=O)(=O)c1ccc2c(c1)OCCCO2)N1CCN(c2ccc(F)cc2)CC1,inactive,
CCN(CC(=O)Nc1c(F)cccc1F)C(=O)c1ccc(-c2ccc(C(C)=O)cc2)o1,inactive,
CSCCC(NC(=O)c1ccccc1)C(=O)N1CCN(Cc2ccc(Cl)cc2)CC1 (stereo unspecified),inactive,
CN(CCOc1ccccc1)C(=O)c1cc(-c2ccco2)nc2ccccc12,inactive,
Nc1ccc(-n2nncc2-c2ccco2)cc1,inactive,
Cc1nnc(SCc2nc3ccccc3nc2C)s1,inactive,
CCC(C(=O)N1CCN(S(=O)(=O)c2sc(C(=O)O)c(C)c2C(=O)O)CC1)c1ccccc1 (stereo unspecified),inactive,
CC1CCN(C(NC(=O)c2ccco2)C(=O)c2ccccc2)CC1 (stereo unspecified),inactive,
COc1ccc2nc(NC(=O)[C@@H]3CCCN3C(=O)c3cccs3)sc2c1,inactive,

Structure (SMILES),Potency,"activation, negative = inhibition"
Cc1ccc2[nH]cc(CCCN3C(=O)c4ccccc4C3=O)c2c1,inactive,
CCOC(=O)c1c(C)[nH]c(C(=O)NCCN2CCOCC2)c1C,inactive,
Cc1ccc(CC(=O)Nc2ccc(S(=O)(=O)N3CCOCC3)cc2)cc1C,inactive,
S=c1[nH]nc(-c2cccnc2)n1/N=C/C(Cl)=C\c1ccccc1,3.16 µM (active),
COc1cccc(C(=O)N/N=C(\C)c2cccc(NC(=O)c3ccc(F)cc3)c2)c1OC,inactive,
O=C1CCN(C(=S)NCCc2ccccc2)CC1,inactive,
Cc1ccc(SCCC(=O)NCc2ccccn2)cc1,inactive,
O=C(Nc1ccccc1Cl)O/N=C(/c1ccccc1)c1ccccn1,inactive,
Fc1ccc(COc2ccc(-c3nnco3)cc2)cc1,3.98 µM (active),
Cc1ccc(S(=O)(=O)N(C)C)cc1NC(=O)C(C)OC(=O)c1ccc2ccccc2n1 (stereo unspecified),inactive,
CC(=O)Nc1ccc(S(=O)(=O)N2CCn3cccc3C2C)cc1 (stereo unspecified),inactive,
Cc1cc(O)ccc1-c1cnc2ccccc2n1,inactive,
COC(=O)c1ccc(NC(=O)Nc2ccc(C)cc2)cc1,inactive,
CC1CCN(C(=O)c2ccccc2NC(=O)Cc2ccccc2)CC1,inactive,
CC(C)(C)NC(=O)CSC(=Nc1ccccc1F)NC#N,3.98 µM (active),
O=C(COC(=O)Cn1[nH]c(=O)c2ccccc2c1=O)Nc1ncc(Cl)cc1Cl,inactive,
Cc1ccc(C(=O)Nc2ccc(NC(=O)c3cccs3)cc2)c(C)c1,inactive,
O=C(Nc1cccnc1)c1cccc(S(=O)(=O)N2CCCC2)c1,inactive,
